Compound activity from PubChem.
A selection: hits, their analogues and other compounds. The true share with any hit is near 1.6%.
HTR5A ag: counter-screen for OPRM1-OPRD1 agonists: human HTR5A agonism; hit rate 0.61% among 340,000; P47898; AID 504692; activation, % at 9.3 µM; HTR5A agonist assay, luminescence, cell-based; in the data active means activation mostly above about 9.5%, no sharp cut-off; inactive means mostly below about 7.6%
OPRM1-OPRD1 ag: agonists of human mu-delta opioid receptor heterodimerization; activation, % at 9.3 µM; P35372+P41143; hit rate 0.3% among 340,000; cells, OPRM1-OPRD1 heterodimerization, luminescence; in the data active means activation above about 18%
Target sequence (P35372 whole entry, looked up): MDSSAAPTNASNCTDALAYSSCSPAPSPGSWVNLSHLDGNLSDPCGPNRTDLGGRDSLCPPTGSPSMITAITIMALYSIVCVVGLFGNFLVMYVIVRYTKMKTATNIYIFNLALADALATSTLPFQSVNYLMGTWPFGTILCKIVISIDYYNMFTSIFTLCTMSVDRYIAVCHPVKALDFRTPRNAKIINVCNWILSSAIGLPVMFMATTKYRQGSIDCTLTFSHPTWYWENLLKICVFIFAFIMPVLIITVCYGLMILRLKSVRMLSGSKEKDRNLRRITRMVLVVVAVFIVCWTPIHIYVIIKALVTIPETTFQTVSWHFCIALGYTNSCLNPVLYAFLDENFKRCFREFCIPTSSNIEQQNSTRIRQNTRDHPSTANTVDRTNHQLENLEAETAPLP
Target sequence (P41143 whole entry, looked up): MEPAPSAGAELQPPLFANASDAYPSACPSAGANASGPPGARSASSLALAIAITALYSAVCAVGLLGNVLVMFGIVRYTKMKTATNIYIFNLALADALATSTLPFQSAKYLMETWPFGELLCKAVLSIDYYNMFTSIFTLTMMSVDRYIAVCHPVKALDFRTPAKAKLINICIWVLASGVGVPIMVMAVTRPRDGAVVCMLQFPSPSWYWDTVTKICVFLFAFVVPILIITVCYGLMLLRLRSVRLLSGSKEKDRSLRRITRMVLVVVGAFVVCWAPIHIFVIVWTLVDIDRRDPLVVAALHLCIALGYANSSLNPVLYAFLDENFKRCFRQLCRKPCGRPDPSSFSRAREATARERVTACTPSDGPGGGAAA
HTR5A inv ctr: inverse agonist of human HTR5A in OPRM1-OPRD1 counter-screen. inhibition, % at 9.3 µM. P47898. HTR5A cell line, luminescence, inverse agonism. hit rate 0.083% among 340,000; in the data active means inhibition mostly above about 23%, no sharp cut-off; inactive means mostly below about 18%
PolyA inhibitor: blocks polyadenylation in yeast reporter cells; S. cerevisiae SKY197-pL101 polyadenylation reporter, beta-gal luminescence; efflux-impaired pdr1/pdr3 knockout yeast; score 100 = 6 SD above DMSO; activity score, % at 12 µM; hit rate 0.02% among 300,000;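 active means lowest replicate activity score at least 50, where 100 means six control SD above control mean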;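 further: yeast exposed to compound for 9 h at 30 °C; higher score means more reporter readthrough which indicates perturbed polyadenylation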
NALP1 inh: inhibitors of NALP1 inflammasome in yeast; S. cerevisiae NALP1/ASC/caspase-1 growth, X-gal OD620, 72 h; inhibition, % at 10 µM; hit rate 0.61% among 280,000; in the data active means inhibition mostly above about 24%, no sharp cut-off; inactive means mostly below about 32%
MOR-DOR inv ag-1: mu-delta opioid heterodimer inverse agonism. P35372+P41143. cell-based MOR-DOR heterodimer luminescence. inhibition, % at 9.3 µM. hit rate 0.21% among 340,000. AID 504357; in the data active means inhibition above about 22%, passing the limit was not always enough
MOR-DOR inv ag-2: counter-screen for HTR5A inverse agonists: OPRM1-OPRD1 heterodimerization inverse agonism. shares compounds with HTR5A inv ctr. U2OS counter-screen cells, complementation luminescence. inhibition, % at 9.3 µM. 190 tested, under 10 active
HTR5A inv confrm: HTR5A (human) inverse agonism, confirmation | shares compounds with HTR5A inv ctr | HTR5A-expressing cells, luminescence | inhibition, % at 9.3 µM | 190 tested, under 10 active | AID 504916
Of the large screens only hits and unclear results are named; the others gave an inactive call (follow-up assays come after a bar, where shown). Unless noted, how the calls were made is not given here.

Oc1c(C(Nc2ccccn2)c2cccnc2)cc(Cl)c2cccnc12 (stereo unspecified)	HTR5A inv ctr 54 | MOR-DOR inv ag-2 56 | HTR5A inv confrm 77
Oc1cccc(C(=S)N2CCC(Cc3ccccc3)CC2)c1	none
COc1ccc2oc(C(=O)Nc3ccc(S(=O)(=O)N(C)C4CCN(C)CC4)cc3)c(C)c2c1	none
COc1ccc(OC)c(S(=O)(=O)N(C)CC(=O)N2CCN(c3ccc(F)cc3)CC2)c1	none (no result: NALP1 inh)
O=C(NNc1ccc([N+](=O)[O-])cn1)Nc1ccc(N=Nc2ccccc2)cc1	HTR5A inv ctr 36 (no result: PolyA inhibitor, NALP1 inh) | MOR-DOR inv ag-2 inactive | HTR5A inv confrm inactive
CCOc1ccc(CCNC(=O)COC(=O)CSc2ccc(C)cc2)cc1OCC	none (no result: PolyA inhibitor, NALP1 inh)
COc1ccc(OCC(=O)NNC(=O)c2cc3ccccc3o2)cc1	HTR5A inv ctr 39 | MOR-DOR inv ag-2 inactive | HTR5A inv confrm inactive
CCOc1ccc(S(=O)(=O)n2ccc(C)n2)cc1	HTR5A inv ctr 26 | MOR-DOR inv ag-2 inactive | HTR5A inv confrm inactive
CC(=O)N1CCc2c(sc(NC(=O)c3ccc([N+](=O)[O-])o3)c2C#N)C1	HTR5A inv ctr 32 | MOR-DOR inv ag-2 inactive | HTR5A inv confrm inactive
COc1cc(NC(=O)c2cc(C)on2)cc(OC)c1OC	none
COc1ccc(-n2c(-c3ccc(Cl)cc3)c[nH]c2=S)cc1	HTR5A inv ctr 38 | MOR-DOR inv ag-2 33 | HTR5A inv confrm inactive
CNc1ccccc1C(=O)OCC(=O)c1ccc(F)cc1	none
COc1ccc(/C=C/C(=O)NC(=S)NNC(=O)c2cccs2)cc1	HTR5A inv ctr 42 | MOR-DOR inv ag-2 inactive | HTR5A inv confrm inactive
COc1ccc(OC)c(S(=O)(=O)Nc2c(NC3CCCCC3)c3ccccc3oc2=O)c1	none
C/C(=N\Nc1ccc(F)cc1)c1ccc(N2CCOCC2)c(F)c1	none
COc1cccc(CNC(=O)C2CCN(S(=O)(=O)c3ccccc3)CC2)c1	none
Cc1cc2c(cc1C)C(=O)C(=O)N2	none (no result: PolyA inhibitor, NALP1 inh)
Cc1cc2n(n1)C(c1ccc3c(c1)OCO3)Nc1c(C)cccc1-2 (stereo unspecified)	HTR5A inv ctr 33 | MOR-DOR inv ag-2 inactive | HTR5A inv confrm inactive
NC(=NCc1ccccc1)C(N=Nc1ccccc1)C(=O)NCc1ccccc1 (stereo unspecified)	HTR5A inv ctr 30 (no result: PolyA inhibitor, NALP1 inh) | MOR-DOR inv ag-2 inactive | HTR5A inv confrm inactive
CCOc1ccc(NC(=O)/C=C/c2ccccc2)c([N+](=O)[O-])c1	none
O=C(CSC1=N/C(=C/c2ccc(Cl)c(Cl)c2)C(=O)N1c1ccccc1F)NC1CC1	HTR5A inv ctr 37 | MOR-DOR inv ag-2 inactive | HTR5A inv confrm inactive
CC(=O)c1ccc(N2C(=O)CC(N3CCN(S(=O)(=O)c4ccc(C)c(C)c4)CC3)C2=O)cc1 (stereo unspecified)	none (no result: PolyA inhibitor, NALP1 inh)
N/C(=N\OC(=O)CCN1C(=O)c2ccccc2C1=O)c1ccccn1	HTR5A inv ctr 47 | MOR-DOR inv ag-2 inactive | HTR5A inv confrm inactive
CC(C(Sc1ccccc1N)c1ccccc1)[N+](=O)[O-] (stereo unspecified)	none (no result: NALP1 inh)
COc1cc(NCCCn2ccc(NC(=O)OCc3ccccc3)nc2=O)cc(OC)c1OC	none (no result: PolyA inhibitor, NALP1 inh)
CC(C)Cn1c(-c2ccc(Br)cc2)c[nH]c1=S	HTR5A inv ctr 81 | MOR-DOR inv ag-2 inactive | HTR5A inv confrm inactive
CCSc1nc(C)cc(Oc2ccc(=O)n(C)n2)n1	HTR5A inv ctr 89 | MOR-DOR inv ag-2 inactive | HTR5A inv confrm inactive
Cc1cccc(/C=N/NC(=O)c2ccc(NC(=O)c3ccc(Cl)cc3)cc2)n1	none
O=C(C[n+]1ccccc1)N/N=C/c1cc(Br)cc(Br)c1O	HTR5A inv ctr 41 | MOR-DOR inv ag-2 inactive | HTR5A inv confrm inactive
N#CC(C#N)=C(N)/C(C#N)=C/c1cc(O)c(O)c(O)c1	HTR5A inv ctr 30 (no result: PolyA inhibitor, NALP1 inh) | MOR-DOR inv ag-2 inactive | HTR5A inv confrm inactive
CCN(CC)C(=O)CSc1nc2ccccc2c(=O)n1OC(C)C	HTR5A inv ctr 38 | MOR-DOR inv ag-2 inactive | HTR5A inv confrm inactive
C=CC[n+]1c(-c2ccc(Cl)cc2Cl)csc1Nc1c(C)n(C)n(-c2ccccc2)c1=O	HTR5A inv ctr 36 | MOR-DOR inv ag-2 inactive | HTR5A inv confrm inactive
O=C(c1cccs1)c1no[n+]([O-])c1C(=O)c1cccs1	none
O=C1c2ccccc2NC(c2ccc(O)cc2)N1c1ccccc1 (stereo unspecified)	none
CCOC(=O)c1c(N)n(C2CC(C)(C)NC(C)(C)C2)c2nc3ccccc3nc12	HTR5A inv ctr 37 | MOR-DOR inv ag-2 inactive | HTR5A inv confrm inactive
CCOc1ccc(NC(=S)NC(=O)c2c(Cl)cnn2CC)c([N+](=O)[O-])c1	none
CN(C)/N=C/c1cc([N+](=O)[O-])ccc1O	HTR5A inv ctr 28 | MOR-DOR inv ag-2 inactive | HTR5A inv confrm inactive
CN1C(=O)C2(NCCc3c2[nH]c2ccccc32)c2ccccc21 (stereo unspecified)	none
Cc1ccc(NC(=O)c2cc(C)nc3ccccc23)cc1	none
CCCN1Cc2cccc(C(=O)NCc3ccccc3OC)c2C1=O	HTR5A inv ctr 37 | MOR-DOR inv ag-2 inactive | HTR5A inv confrm inactive
Cc1cc(C)n2nc(C(=O)OCC(=O)Nc3ccc(C)c(S(=O)(=O)N4CCOCC4)c3)nc2n1	HTR5A inv ctr 28 (no result: PolyA inhibitor, NALP1 inh) | MOR-DOR inv ag-2 inactive | HTR5A inv confrm inactive
COc1ccc(/C=N/NC(=O)c2ccccc2)cc1CN1CCN(c2ccc(F)cc2)CC1	none
CCOc1ccc(NC(=S)NC(=O)c2c(Br)cnn2C)c([N+](=O)[O-])c1	HTR5A inv ctr 36 | MOR-DOR inv ag-2 inactive | HTR5A inv confrm inactive
C#CCOCCOCCOCCNc1nc(N2CCN(C(=O)[C@H](CC(N)=O)n3cc([C@@H](N)C(C)C)nn3)CC2)nc(N2CCN(C(=O)[C@H](CC(N)=O)n3cc([C@@H](N)C(C)C)nn3)CC2)n1	none (no result: PolyA inhibitor, NALP1 inh)
O=C1N[C@@H](Cc2ccccc2)COC(=O)[C@H](Cc2ccc(F)cc2)CC/C=C/C[C@@H]1CC(=O)N(CCO)Cc1ccccc1	HTR5A inv ctr 37 (no result: PolyA inhibitor, NALP1 inh) | MOR-DOR inv ag-2 inactive | HTR5A inv confrm inactive
Cc1ccc(NC(=O)c2cc(S(=O)(=O)N3CCCCC3)c[nH]2)cc1F	none
COc1c2occc2c(OC)c2c(=O)cc(C(F)(F)F)oc12	none
O=[N+]([O-])c1ccc2nc(NN=Cc3ccc(O)cc3)sc2c1	HTR5A inv ctr 30 (no result: PolyA inhibitor, NALP1 inh) | MOR-DOR inv ag-2 inactive | HTR5A inv confrm inactive
Cc1ccc(N2CC(C(=O)OCC(=O)c3ccc(F)cc3)CC2=O)cc1 (stereo unspecified)	none
CC(=O)Nc1ccc(NC(=O)c2ccccc2-n2cnnn2)cc1	none (no result: PolyA inhibitor, NALP1 inh)
FC(F)Oc1ccccc1NC(=S)NCCc1ccccc1	HTR5A inv ctr 45 (no result: NALP1 inh) | MOR-DOR inv ag-2 inactive | HTR5A inv confrm inactive
Cc1ccc(-n2c(-c3ccccc3)c[nH]c2=S)cc1	none
CC(=O)Nc1ccc(NC(=O)COc2cccc3c2OC(C)(C)C3)cc1	none
